# Source: PubChem BioAssay
# DAX1 inh-1: inhibitors of DAX1 repression of SF-1 activated StAR promoter; 370,000 compounds, 1.1% hits; HEK293T StAR-luciferase reporter, SF-1/DAX-1 repression relief; inhibition, % at 6.8 µM;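 active = inhibition above the mean over all tested compounds plus 3 SD, cut at about 3.6% in these data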;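 also: 0% = DAX-1 cells with DMSO and 100% = cells lacking DAX-1 with DMSO; higher inhibition means more luminescence from relief of DAX-1 repression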
# hcDAF-12 act: activates DAF-12 receptor from parasite H. contortus; HEK293 hcDAF-12 lit1-tk-luc reporter, luminescence; 0% DMSO, 100% Δ7-dafachronic acid; 370,000 compounds, 1.4% hits; AID 652067; activation, % at 6.8 µM;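 active = activation above the mean of all tested compounds plus 3 SD, cut at about 5.5% in these data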;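 also: 100% = response to 3 µM Δ7-dafachronic acid high control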
# hgDAF12 agonist: agonists of H. glycines DAF-12 nuclear receptor. HEK293 GAL4-hgDAF12 UAS-luciferase reporter, agonist luminescence; normalized to butyrate control. activation, % at 6.8 µM. 370,000 compounds, 1.8% hits;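 active = activation above a cutoff set at the mean of all screened compounds plus 3 SD, cut at about 10% in these data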;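 also: 0% = DMSO wells and 100% = sodium butyrate wells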
# DAX1 inh-2: inhibits human nuclear receptor DAX1. AID 504766. 340,000 compounds, 0.99% hits. P51843. inhibition, % at 6.75 µM. HEK293 Gal4-DAX1 luciferase reporter, luminescence;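 active = inhibition above the mean over all tested compounds plus 3 SD, cut at about 4.2% in these data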;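 also: 0% = DAX1-transfected cells with DMSO and 100% = empty-vector control cells with DMSO; inhibition shows as a rise in luminescence from relieved DAX1 repression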
# Target sequence (P51843 207-470 limits assumed): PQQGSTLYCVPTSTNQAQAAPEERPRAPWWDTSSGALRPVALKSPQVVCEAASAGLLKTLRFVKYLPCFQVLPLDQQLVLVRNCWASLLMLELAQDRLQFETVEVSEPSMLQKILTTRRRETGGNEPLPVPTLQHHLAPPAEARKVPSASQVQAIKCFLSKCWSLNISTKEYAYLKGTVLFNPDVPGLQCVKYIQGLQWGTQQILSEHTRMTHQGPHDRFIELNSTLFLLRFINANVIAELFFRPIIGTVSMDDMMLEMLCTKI
# ssDAF12 agonist: activates DAF-12 receptor from parasite S. stercoralis; 370,000 compounds, 1% hits; activation, % at 6.8 µM; HEK293 ssDAF-12/GRIP1 lit1-tk-luc reporter, luminescence; % of 3 µM dafachronic acid response;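 active = activation above the mean over all tested compounds plus 3 SD, cut at about 0.9% in these data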;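 also: 0% = DMSO-only wells and 100% = 3 µM delta7-dafachronic acid wells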
# * = called active by the depositor; x = no result shown. Shown are actives, neighbours in structure and some others; about 4.1% of the full set was active somewhere.
SMILES,DAX1 inh-1,hcDAF-12 act,hgDAF12 agonist,DAX1 inh-2,ssDAF12 agonist
CCN(CC)CCCNC(=O)c1cc2cc(Cl)ccc2nc1N,1,2,1,x,0
CCS(=O)(=O)Nc1ccc2c(c1)C(=O)N(C)[C@@H]1CC[C@H](CC(=O)NCCCN3CCOCC3)O[C@H]1CO2,0,0,-2,x,-1
c1ccc(CSc2ccc(-c3cccs3)nn2)nc1,3.8*,0,12*,1,-1
NNC(=O)COc1cccc(C(F)(F)F)c1,0,0,0,-1,-1
Cc1ccc(C2CC(c3ccccc3OC(F)F)Nc3ncnn32)cc1 (configuration not stated),0,-1,1,5.3*,-1
Cn1c(=O)c(-c2ccccc2N)nc2ccccc21,0,6.3*,2,0,0
COc1ccc(-n2ccnc2CN2CCN(C3CCCC3)C(CCO)C2)cc1 (configuration not stated),0,-1,3,4.7*,-2
O=c1c(Br)c(N2CCOCC2)cnn1-c1ccccc1,2,3,3,2,-1
COc1ccc(N(CC(=O)NCCc2ccccc2)C(=O)CCC(=O)Nc2ccccn2)cc1,0,1,1,-1,-1
CNS(=O)(=O)c1ccc(NC(=S)Nc2ccc3c(c2)OCO3)cc1,0,2,11*,0,-1
COc1cccc(-n2ccnc2SCC(=O)N2CCc3ccccc32)c1,-1,0,-2,0,-2
Cc1ccc(C(=O)O)cc1NC(=O)C1CCCN1S(=O)(=O)c1cccc2nsnc12 (configuration not stated),0,0,0,0,1.6*
Cc1nc2ccc(NC(=O)c3cnc(Cl)c(Cl)c3)cc2s1,1,1,8,0,-1
N/C(Cc1cccs1)=N\OC(=O)COc1ccc(Cl)cc1Cl,2,4,13*,1,-1
COc1ccc(-n2cnc3sc(-c4ccccc4)cc3c2=O)cc1,3,4,8,5.0*,0
COc1ccc(COc2ccc3c(C)cc(=O)oc3c2)cc1,1,0,12*,4,-1
Cc1cccc(NC(=O)NCc2ccc3[nH]c(C)cc3c2)c1,1,5,5,1,-1
Cc1ccc(S(=O)(=O)SC/C=C/CSS(=O)(=O)c2ccc(C)cc2)cc1,0,0,1,5.5*,0
CS(=O)(=O)c1ccc2nc(NC(=O)Oc3ccccc3)sc2c1,-1,-2,3,2,-1
CCOC(=O)[C@]12CCCC=C1N(CCCOC)C(=O)[C@@H]2CC(=O)N1CCCC1,0,-2,0,x,-1
CC(=C\C=O)/C(C)=C/CC[C@@H]1O[C@@H]2C[C@@H]3O[C@](C)(C[C@H]4C[C@H](O)[C@@H]5O[C@@H]6C[C@H](O)[C@@H](C)O[C@@]6(C)CC[C@H]5O4)[C@@H](O)CC[C@@]3(C)O[C@H]2[C@@H](O)[C@@H]1C,x,-2,-3,x,-1
O=C(CCS(=O)(=O)c1ccccc1)Nc1cccc(-c2nc3ccccc3s2)c1,2,3,5,0,-2
O=C(Cn1nnc(-c2ccncc2)n1)Nc1ccc(Oc2ccccc2)cc1,-1,-4,-2,x,-1
O=C1C=C(C2OC(CO)C(O)C2O)C(=O)N1 (configuration not stated),1,-1,-1,5.9*,-1
O=C(CN(Cc1ccco1)C(=O)c1cccc(F)c1)Nc1ccccc1C(F)(F)F,3.7*,0,0,1,-1
SMILES,DAX1 inh-1,hcDAF-12 act,hgDAF12 agonist,DAX1 inh-2,ssDAF12 agonist
CC(C)CC(NC(=O)c1ccccc1)C(=O)OCC(=O)Nc1ccc(S(N)(=O)=O)cc1 (configuration not stated),0,-1,2,4.5*,-2
Cc1ccc(C(CC(=O)N2CCCCC2)c2ccccc2)c(O)c1C (configuration not stated),0,1,0,1,1.6*
Cc1cccc(-c2cc3nc4c(c(N5CCOCC5)n3n2)CCCC4)c1,4.5*,3,8,3,-1
O=C(Nc1ccc(N2CCCC2)cc1)c1cc(Cl)ccc1Cl,1,1,2,0,0
CC(C)(C)N1Cc2nnn(Cc3ccccc3)c2-c2ccccc2S1(=O)=O,1,-1,-3,x,-2
Oc1c(Br)cc(Br)c2cccnc12,0,-1,-2,-1,-1
Cc1ccccc1-c1ccc2c(c1)[C@@H]1C[C@H]3[C@@H](CN1CC2)[C@H](C)OC(C1CCCCC1)N3C (some centres not stated),0,-2,4,x,0
COc1ccc2nc(SCC(=O)NC(C)(C)C)[nH]c2c1,1,0,5,-1,-1
CC(Cc1ccccc1)=NNc1ccc([N+](=O)[O-])cc1[N+](=O)[O-],0,0,3,-1,2.4*
CCNC(=S)N1CCC(n2cnc3ccccc32)CC1,0,1,-3,4.6*,-2
Cc1ccc(/C=N/N2CCN(c3ccccn3)CC2)o1,1,-1,3,4.7*,0
CN(CCOC(=O)c1cccs1)C1CN(Cc2cn(Cc3ccccc3Cl)nn2)S(=O)(=O)C1 (configuration not stated),1,1,5,x,-1
COc1cccc(-c2cnc3cccnn23)c1,2,-1,12*,x,-1
CCc1ccc(OCC(=O)N2CCc3ccccc32)cc1,1,4,12*,1,0
Nc1ccc2nc(COc3ccccc3)[nH]c2c1,1,6.5*,10,-1,0
COc1ccc2nc(NC(=S)NC(=O)c3ccco3)sc2c1,1,3,11*,1,0
Cc1ccc2[nH]c(SCC(=O)N3CCOCC3)nc2c1C,0,5.7*,9,3,0
CCN(CC)C(=O)CC[C@@H]1CC[C@]2(CCCN(Cc3nccs3)C2)O1,1,1,6,x,-1
Cc1ccc(C(=O)Nc2nnc(COCCO)s2)cc1,2,6.0*,10,x,1.0*
O=C(COc1cc2oc(=O)c3c(c2cc1Cl)CCCC3)N1C[C@H]2C[C@@H](C1)c1cccc(=O)n1C2,-1,0,1,5.7*,-2
CCCN(CCC)CCCNC(=O)c1cc2c(=O)n(CC)c3ccccc3c2s1,2,1,0,7.3*,-1
CC1(C)C=Cc2cc3ccc(=O)oc3cc2O1,1,2,8,6.7*,0
CCC(=O)Oc1ccc(C(=O)Nc2ccccc2C(=O)NCC(C)C)cc1,-1,0,1,-3,-2
O=C(NCCc1c[nH]c2ccccc12)c1ccccc1,0,2,7,1,-1
Cc1cccc2nc(-c3ccccc3)c(-c3ccc(CN4CCC5(CC4)CNc4ccccc45)cc3)nc12,0,0,3,x,0
COc1ccccc1CNC(=O)c1ccc(NC2=NC3CS(=O)(=O)CC3S2)cc1 (configuration not stated),0,1,10*,0,-1
O=C(CSc1nnc(-c2ccccn2)n1Cc1ccco1)Nc1ccc(Oc2ccccc2)cc1,0,-1,0,x,-2
O=C(Nc1nc2c(s1)CCCC2)c1ccc(Br)s1,1,6.2*,10,1,-1
